{
  "source": "PubChem BioAssay (NCI)",
  "note": "Compounds without any hit were thinned out: in the full panel of roughly 83,000, 20% have a hit.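 Results are percent growth after 48 hours of single-concentration exposure. 100 means growth as in untreated cells, lower positive values show inhibition; negative values down to -100 show cell death.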 Activity calls are given as the source filed them. How the source made its calls: active means growth percent below 10; inactive means the rest.",
  "data": [
    {"test_system": "PC-3 prostate", "test": "NCI-60 one-dose screen, 48 h (100 = growth as untreated, 0 = no growth, -100 = all killed)", "details": "10 µM unless noted", "values": [
      {"molecule": "CCOC(C)(c1ccc(Cl)cc1)C1CCNCC1", "note": "(stereo unspecified)", "growth": "82.6% (inactive)"},
      {"molecule": "O=S(=O)(NCC[C@@H]1C[C@H]1c1ccc2ccccc2c1)c1ccc(C(F)(F)F)cc1", "growth": "81.7% (inactive)"},
      {"molecule": "CC(CN1CCN(C)CC1)CN1c2ccccc2Sc2ccc(C(F)(F)F)cc21", "note": "(stereo unspecified)", "growth": "31.3% (inactive)"},
      {"molecule": "NC(=S)N/N=C(/c1cccs1)C1CC1", "growth": "63.5% (inactive)"},
      {"molecule": "COc1cc(C2Nc3ccccc3S2)cc(CN2CCOCC2)c1O", "note": "(stereo unspecified)", "growth": "82.1% (inactive)"},
      {"molecule": "O=[N+]([O-])c1cccc([I+]c2ccccc2)c1", "growth": "59.1% (inactive)"},
      {"molecule": "C=CCn1c(SCC(=O)Nc2ccc(/C(C)=N\\O)cc2)nnc1-c1cc(-c2ccccc2)nc2ccccc12", "growth": "43.5% (inactive)"},
      {"molecule": "C=CC[C@]1(O)CC[C@H]2[C@@H]3CCc4cc(O)ccc4[C@H]3CC[C@@]21C", "growth": "85.6% (inactive)"},
      {"molecule": "CC(=O)c1c(O)c(C)c(O)c2c1OC1=CC(=O)/C(=C(/C)N)C(=O)C12C", "note": "(stereo unspecified)", "growth": "85.1% (inactive)"},
      {"molecule": "COc1c(B(O)O)cccc1-c1nc2c(F)cc3n[nH]c(C)c3c2c2c1CCCC2", "growth": "27.3% (inactive)"},
      {"molecule": "CCCCNCC(O)c1cc(-c2ccc(C(F)(F)F)cc2)nc(-c2ccc(C(F)(F)F)cc2)c1", "note": "(stereo unspecified)", "growth": "-81.1% (active)"},
      {"molecule": "Oc1[nH]c2ccc(Cl)cc2c1/C=c1/ccc2c(c1)N=C(c1ccc(F)cc1)N=2", "growth": "48.5% (inactive)"},
      {"molecule": "COc1ccc(C(=O)c2c(N)nc3n2CCCC3)cc1OC", "growth": "101% (inactive)"},
      {"molecule": "CCOC(=O)Nc1ccc2nc(-c3cscn3)[nH]c2c1", "growth": "82.2% (inactive)"},
      {"molecule": "CCOC(=O)C(Nc1ccccc1)C(=O)OCC", "growth": "88.1% (inactive)"},
      {"molecule": "CN1CCN(Cc2ccc(NC(=O)c3cncc(C#Cc4ncc5ccccn45)c3)cc2C(F)(F)F)CC1", "growth": "21.9% (inactive)"},
      {"molecule": "COS(=O)(=O)CCN(CCOS(C)(=O)=O)S(C)(=O)=O", "growth": "94.8% (inactive)"},
      {"molecule": "O=C(c1ccccc1)N(CCCCl)C(=O)N(CCCCl)C(=O)c1ccccc1", "growth": "72.1% (inactive)"},
      {"molecule": "OC(c1cc2cc(Cl)ccc2c2cc(C(F)(F)F)ccc12)C1CCCCN1", "note": "(stereo unspecified)", "growth": "-83.1% (active)"},
      {"molecule": "CC(C)CC(NC(=O)C(CCCN=C(N)N)NC(=O)OCc1ccccc1)C(=O)NC(CNC(=O)/C=C/c1ccccc1)C(C)C", "note": "(stereo unspecified)", "growth": "89.2% (inactive)"},
      {"molecule": "CCn1c(CN2CCN(Cc3ccccc3)CC2)nc2cc(NC(=O)c3cccs3)ccc21", "growth": "-51.5% (active)"},
      {"molecule": "COc1cc(C)cc2oc3oc(=O)c(-c4csc(-c5cc6ccccc6oc5=O)n4)cc3c(=O)c12", "growth": "104% (inactive)"},
      {"molecule": "OC(c1cc2c(Cl)cc(Cl)cc2c2cc(C(F)(F)F)ccc12)C1CCCCN1", "note": "(stereo unspecified)", "growth": "-84% (active)"},
      {"molecule": "N#CC1=C(N)Oc2nc[nH]c(=O)c2C1c1cccs1", "note": "(stereo unspecified)", "growth": "97.9% (inactive)"},
      {"molecule": "Cc1cc(C)cc(Nc2cc(C)nc3nc(C(F)(F)F)nn23)c1", "growth": "57.1% (inactive)"},
      {"molecule": "Cc1ccc(N2C3c4ccccc4N(S(=O)(=O)c4ccc(C)cc4)C2c2ccccc2N3S(=O)(=O)c2ccc(C)cc2)cc1", "growth": "90.4% (inactive)"},
      {"molecule": "CCOC(=O)c1ccc(NC(=O)NC2=NCCS2)cc1", "growth": "16% (inactive)"}
    ]},
    {"test_system": "SK-MEL-5 melanoma", "test": "NCI-60 one-dose screen, 48 h (100 = growth as untreated, 0 = no growth, -100 = all killed)", "details": "10 µM unless noted", "values": [
      {"molecule": "[O-]/[N+](=C\\c1ccccc1)CC1(O)CCCCC1", "growth": "105% (inactive)"},
      {"molecule": "CC(=O)O[C@H]1[C@H](CC#CC#CC[C@@H]2C[C@]3(C)[C@H]4CC=C5[C@H]6[C@@H](C)[C@H](C)CC[C@]6(C(=O)NCCCCCCCCN)CC[C@@]5(C)[C@]4(C)CC[C@H]3C(C)(C)[C@H]2OC(C)=O)C[C@]2(C)[C@H]3CC=C4[C@H]5[C@@H](C)[C@H](C)CC[C@]5(C(=O)NCCCCCCCCN)CC[C@@]4(C)[C@]3(C)CC[C@H]2C1(C)C", "growth": "105% (inactive)"},
      {"molecule": "N#Cc1c(N)c(C(=O)c2ccc3c(c2)OCCO3)n2c1CCCC2", "growth": "22.8% (inactive)"},
      {"molecule": "Cc1c(O)c(=O)n(-c2ccccc2)n1C", "growth": "110% (inactive)"},
      {"molecule": "COc1ccc2[nH]c(O)c(/C=c3/ccc4c(c3)N=C(c3ccc(C(F)(F)F)cc3)N=4)c2c1", "growth": "79.1% (inactive)"},
      {"molecule": "COc1ccc(/C=C/C(=O)c2ccc(NC(=O)CSc3nnc(-c4ccc(OC)cc4)n3-c3ccccc3)cc2)cc1", "growth": "95.1% (inactive)"},
      {"molecule": "N=C(N)c1ccc(-c2ccc(-c3cc(Cl)cc(Cl)c3)o2)nc1", "growth": "34.7% (inactive)"},
      {"molecule": "CN(C)c1ccc(N2Cc3ccccc3OC3=C2C(=O)c2c(O)ccc(O)c2C3=O)cn1", "growth": "-81.3% (active)"},
      {"molecule": "COc1ccccc1/C=N\\NC(=S)Nc1ccc(F)cc1", "growth": "85.1% (inactive)"},
      {"molecule": "FC(F)(F)C1=NNC(c2ccc3ccccc3c2)=NN1", "growth": "97.8% (inactive)"},
      {"molecule": "CCCC(CCC)NCC(O)c1cc(-c2ccc(C(F)(F)F)cc2)nc(C(F)(F)F)c1", "note": "(stereo unspecified)", "growth": "-94% (active)"},
      {"molecule": "CCOC(=O)c1c(NC(=O)c2ccccc2)sc2c(O)c(CN(CC)CC)ccc12", "growth": "-51.3% (active)"},
      {"molecule": "CCOC(C)(c1ccc(Cl)cc1)C1CCNCC1", "note": "(stereo unspecified)", "growth": "102% (inactive)"},
      {"molecule": "O=S(=O)(NCC[C@@H]1C[C@H]1c1ccc2ccccc2c1)c1ccc(C(F)(F)F)cc1", "growth": "94.5% (inactive)"},
      {"molecule": "CC(CN1CCN(C)CC1)CN1c2ccccc2Sc2ccc(C(F)(F)F)cc21", "note": "(stereo unspecified)", "growth": "-82.7% (active)"},
      {"molecule": "NC(=S)N/N=C(/c1cccs1)C1CC1", "growth": "106% (inactive)"},
      {"molecule": "COc1cc(C2Nc3ccccc3S2)cc(CN2CCOCC2)c1O", "note": "(stereo unspecified)", "growth": "50.6% (inactive)"},
      {"molecule": "O=[N+]([O-])c1cccc([I+]c2ccccc2)c1", "growth": "-2.62% (active)"},
      {"molecule": "C=CCn1c(SCC(=O)Nc2ccc(/C(C)=N\\O)cc2)nnc1-c1cc(-c2ccccc2)nc2ccccc12", "growth": "48.4% (inactive)"},
      {"molecule": "C=CC[C@]1(O)CC[C@H]2[C@@H]3CCc4cc(O)ccc4[C@H]3CC[C@@]21C", "growth": "99.6% (inactive)"},
      {"molecule": "CC(=O)c1c(O)c(C)c(O)c2c1OC1=CC(=O)/C(=C(/C)N)C(=O)C12C", "note": "(stereo unspecified)", "growth": "88.4% (inactive)"},
      {"molecule": "COc1c(B(O)O)cccc1-c1nc2c(F)cc3n[nH]c(C)c3c2c2c1CCCC2", "growth": "20.4% (inactive)"},
      {"molecule": "CCCCNCC(O)c1cc(-c2ccc(C(F)(F)F)cc2)nc(-c2ccc(C(F)(F)F)cc2)c1", "note": "(stereo unspecified)", "growth": "-24.2% (active)"},
      {"molecule": "Oc1[nH]c2ccc(Cl)cc2c1/C=c1/ccc2c(c1)N=C(c1ccc(F)cc1)N=2", "growth": "59.3% (inactive)"},
      {"molecule": "COc1ccc(C(=O)c2c(N)nc3n2CCCC3)cc1OC", "growth": "100% (inactive)"},
      {"molecule": "CCOC(=O)Nc1ccc2nc(-c3cscn3)[nH]c2c1", "growth": "31.9% (inactive)"},
      {"molecule": "CCOC(=O)C(Nc1ccccc1)C(=O)OCC", "growth": "102% (inactive)"},
      {"molecule": "CN1CCN(Cc2ccc(NC(=O)c3cncc(C#Cc4ncc5ccccn45)c3)cc2C(F)(F)F)CC1", "growth": "52.3% (inactive)"},
      {"molecule": "COS(=O)(=O)CCN(CCOS(C)(=O)=O)S(C)(=O)=O", "growth": "104% (inactive)"},
      {"molecule": "O=C(c1ccccc1)N(CCCCl)C(=O)N(CCCCl)C(=O)c1ccccc1", "growth": "89.6% (inactive)"},
      {"molecule": "OC(c1cc2cc(Cl)ccc2c2cc(C(F)(F)F)ccc12)C1CCCCN1", "note": "(stereo unspecified)", "growth": "-24.9% (active)"},
      {"molecule": "CC(C)CC(NC(=O)C(CCCN=C(N)N)NC(=O)OCc1ccccc1)C(=O)NC(CNC(=O)/C=C/c1ccccc1)C(C)C", "note": "(stereo unspecified)", "growth": "106% (inactive)"},
      {"molecule": "CCn1c(CN2CCN(Cc3ccccc3)CC2)nc2cc(NC(=O)c3cccs3)ccc21", "growth": "-98.9% (active)"},
      {"molecule": "COc1cc(C)cc2oc3oc(=O)c(-c4csc(-c5cc6ccccc6oc5=O)n4)cc3c(=O)c12", "growth": "99.9% (inactive)"},
      {"molecule": "OC(c1cc2c(Cl)cc(Cl)cc2c2cc(C(F)(F)F)ccc12)C1CCCCN1", "note": "(stereo unspecified)", "growth": "8.25% (active)"},
      {"molecule": "N#CC1=C(N)Oc2nc[nH]c(=O)c2C1c1cccs1", "note": "(stereo unspecified)", "growth": "102% (inactive)"},
      {"molecule": "Cc1cc(C)cc(Nc2cc(C)nc3nc(C(F)(F)F)nn23)c1", "growth": "32.1% (inactive)"},
      {"molecule": "Cc1ccc(N2C3c4ccccc4N(S(=O)(=O)c4ccc(C)cc4)C2c2ccccc2N3S(=O)(=O)c2ccc(C)cc2)cc1", "growth": "103% (inactive)"},
      {"molecule": "CCOC(=O)c1ccc(NC(=O)NC2=NCCS2)cc1", "growth": "75.9% (inactive)"}
    ]}
  ]
}
